Compound activity deposited in PubChem by National Center for Advancing Translational Sciences (NCATS).
D3 ag – agonists of human D3 dopamine receptor; P35462; D3R DiscoveRx beta-arrestin cells, luminescence, 90 min; 410,000 tested, 0.58% active; AID 652048; max activation, %; in the data active = max activation above about 30%
Target sequence (P35462 whole entry, looked up): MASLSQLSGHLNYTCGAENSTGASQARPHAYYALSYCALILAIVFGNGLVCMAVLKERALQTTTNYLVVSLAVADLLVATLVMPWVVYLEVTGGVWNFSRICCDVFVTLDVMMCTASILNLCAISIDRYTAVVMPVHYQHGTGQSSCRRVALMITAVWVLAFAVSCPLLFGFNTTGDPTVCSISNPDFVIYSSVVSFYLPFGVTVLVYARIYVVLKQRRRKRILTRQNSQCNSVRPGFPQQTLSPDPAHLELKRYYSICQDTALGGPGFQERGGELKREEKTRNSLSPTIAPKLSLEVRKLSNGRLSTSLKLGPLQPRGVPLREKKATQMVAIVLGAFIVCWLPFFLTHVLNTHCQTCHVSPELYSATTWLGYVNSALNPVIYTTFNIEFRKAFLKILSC
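Agonist-mode cell screen: cells plated at 1500/well and incubated overnight at 37 °C, then exposed to library compounds for 90 min at 37 °C. Detection reagent was added for 30–60 min at room temperature, and luminescence was read.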
a7 integrin act – activators of alpha7 integrin expression for muscular dystrophy; AID 624291; alpha7betagal myoblasts, beta-gal FDG fluorescence, 48 h; 350,000 tested, 0.064% active; Potency, µM (titrated, usually from 38.3 µM), hits mostly activators; active = well fitted activation curve with a large enough effect; inconclusive = small, poorly fitted or top-dose-only effect; inactive = no such curve, though single readings can be large or run the other way; also: nearly all actives have a fitted effect of over 60% in size
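alpha7betagal+/- myoblasts (passage 13, 250/well) treated 48 h at 37C with compounds at 1:260 dilution of DMSO stock. Lysed, then beta-galactosidase activity read as FDG fluorescence (ex 480/em 540) after 30 min, with pre-read for autofluorescence.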
D3 antag – antagonists of human D3 dopamine receptor. P35462. D3R cells, DiscoveRx beta-arrestin luminescence, antagonist mode; active compounds read low. max response, negative = inhibition, %. 360,000 tested, 2.5% active; in the data active = max response below about -50%; inconclusive = no clear call, values can overlap the other calls
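Cells expressing the human receptor were seeded at 1500 cells/well, incubated overnight at 37 degrees C in 5% CO2, then exposed to library compounds with dopamine controls for 90 minutes at 37 degrees C before luminescent detection.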
Of the large screens only hits and unclear results are named; the others gave an inactive call; ! = a repeat was not active. Sampled rows, rich in hits. Any-hit rate of the full collection: about 2.9%.

Cc1ccc2c(c1)nnn2C1CCN(C(=O)Nc2ccccc2C)CC1	none
CCOc1ccccc1NS(=O)(=O)c1cnc(N)nc1	none (no result: a7 integrin act, D3 antag)
O=S1(=O)CCO[C@H]2Cc3ccccc3[C@H]2N1Cc1cccc(Cl)c1	none
CN1CCN(C(CNC(=O)C(=O)Nc2ccc3c(c2)OCCO3)c2ccc(F)cc2)CC1 (centres undefined)	D3 ag 107.6
O=C1/C(=C/c2ccccc2)CCc2ccc(Cl)nc21	D3 antag -73
COc1ccccc1N1CCN(CCCNc2c(C)c(=O)n(C)c(=O)n2C)CC1	D3 antag -57 (no result: a7 integrin act)
CCCCNS(=O)(=O)c1ccc2nc(SCC(=O)N3CC(C)OC(C)C3)[nH]c2c1 (centres undefined)	none
O=C(c1ccccc1)c1cc(Cl)ccc1N1C(=O)C=CC1=O	D3 antag -92
Cc1ccc(NC(=O)COc2ncnc3sccc23)cc1S(=O)(=O)N(C)C	none
CCOC(=O)N1CCC(NCCNC(=O)c2ccc(Cl)cc2)CC1	D3 antag -74
Cc1ccc(NC(=O)CN2C=NS(=O)(=O)c3ccccc32)c(C)c1	none (no result: a7 integrin act, D3 antag)
Cc1oc2ncn(C)c(=O)c2c1C(=O)NCCCN1CCCCC1C (centres undefined)	none (no result: a7 integrin act, D3 antag)
COc1ccc(OCC(=O)Nc2c(C(=O)N3CCN(C)CC3)oc3ccccc23)cc1	none
COCc1cc(C)nc2sc(C(=O)NN)c(-n3cccc3)c12	none
COc1ccc(C(=O)N2CC(=O)Nc3ccccc32)cc1S(=O)(=O)N1CCOCC1	none
C=CCNc1nc(NCc2ccccc2)c(C#N)c2c1CN(C)CC2	D3 antag -66
Cc1ccc(N2C(=O)N3[C@H](c4cccc(C)c4)[C@@H]4C(=O)N(Cc5ccccc5)C(=O)[C@@H]4[C@]3(C)C2=O)cc1	D3 antag inconclusive
S=C(NCCc1ccccc1)NC1CC1	none
CCC(C)c1ccc(NC(=S)NC2CCN(Cc3ccccc3)CC2)cc1 (centres undefined)	D3 antag inconclusive
COc1ccc(C2=NN(C(=O)CCC(=O)O)C(c3ccc([N+](=O)[O-])cc3)C2)cc1 (centres undefined)	none
CN1Cc2c(N)cccc2C(c2ccccc2)C1 (centres undefined)	D3 antag -63! (no result: a7 integrin act)
CCc1nc2ccc(C(=O)NCCCn3ccnc3)cn2c1N(CC)C(=O)NCCc1ccccc1	none (no result: a7 integrin act)
NC(=O)c1ccc(NC(=O)CN2C(=O)NC(c3ccccc3)(c3ccccc3)C2=O)cc1	none
Cc1ccc([C@H]2C(C(=O)O)=CC[C@@H](c3ccc(Cl)cc3)N2S(=O)(=O)c2ccc(C)cc2)cc1	D3 antag -51.3
COc1ccc(-c2nnn(CC(=O)N(CCO)C(C(=O)NC3CCCC3)c3ccncc3)n2)cc1 (centres undefined)	none
CC1Nc2ncnc(N3CCN(c4ccccc4)CC3)c2N(Cc2ccccc2)C1=O (centres undefined)	D3 antag -110
COc1ccc(C[C@H]2CN3C(=NC[C@@H]3Cc3ccccc3)N2CCNC(=O)c2ccc(C)c(Br)c2)cc1	D3 antag -100
CCCc1nc(SCC(=O)c2ccccc2)c2c(=O)n(C)c(=O)n(C)c2n1	D3 ag 31
CCOc1ccc2c(c1)-c1c(ssc1=S)C(C)(C)N2C	D3 antag -51.8
Cc1ccc(NN2C(=O)C=CC2=O)cc1	none
COc1cccc2c1OCC([C@@H]1C[C@H]3CN(Cc4cccc(Cl)c4)C(=O)[C@]34CCCN14)=C2	none
CCOc1cccc(OCCCOc2ccccc2)c1	none
COc1cccc(CC2(CO)CCCN(Cc3ccccc3Cl)C2)c1 (centres undefined)	none
CC1CCN(S(=O)(=O)CCNC(=O)c2ccccc2)CC1	none
CC1(C(=O)Nc2cnc3ccccc3c2)CCN1Cc1ccc2ccccc2c1 (centres undefined)	none (no result: a7 integrin act)
CCOc1ccc(/C=N/Nc2ccc(Cl)nn2)c(O)c1	none
O=C(CN1CCOCC1)Nc1ccc(S(=O)(=O)NC2CCCCC2)cc1	none
C=CCN(Cc1nc(-c2ccc(OC)cc2)no1)C(=O)c1ccc2c(c1)OCO2	none
CC(C)c1nnc(NC(=O)CCC(=O)N2CCN(Cc3ccccc3)CC2)s1	none
Cc1ccc(S(=O)(=O)Oc2ccc(C3C4=C(CCCC4=O)OC4=C3C(=O)CCC4)cc2)cc1	none
CC(C)N(Cc1nccn1C)C(=O)CCc1nnc(CCCc2ccccc2)o1	none
CCOP(=O)(c1ccccc1Cl)C1(O)CCCCC1 (centres undefined)	none
Cc1ccc(C)c2[nH]c(=O)c(C(c3nnnn3C(C)(C)C)N3CC=C(c4ccc(F)cc4)CC3)cc12 (centres undefined)	D3 antag -51
O=Cc1ccc(C(=O)OCC(=O)N2CCCC2)cc1	a7 integrin act 2.51µM
C=C1C(=O)[C@]23C[C@H]1CC[C@H]2[C@]1(C)[C@@H](OC(C)=O)CC[C@@](C)(C(=O)O)[C@H]1C[C@@H]3O	D3 antag inconclusive (no result: a7 integrin act)
Cc1ccsc1C(=O)N1CCC1(C)C(=O)NS(=O)(=O)c1ccccc1C(F)(F)F (centres undefined)	D3 ag 98.5 (no result: a7 integrin act)
CC1(c2ccc([N+](=O)[O-])cc2)NC(=O)N(CC(=O)Nc2ccc(N3CCCCC3)cc2)C1=O (centres undefined)	D3 antag -51
O=S1(=O)CCN2C=C(Cl)C=C(Cl)C2=N1	none
O=[N+]([O-])c1ccc(N=NN(CCO)CCO)cc1	none
CN1CCN(C(=O)C2=C[C@@H](c3csc4ccccc34)C[C@@H](OCCCCO)O2)CC1	D3 antag inconclusive
O=C(NCCN1CCCC1)c1ccc2c(=O)n(CCc3ccccc3)c(=O)[nH]c2c1	none
CCN(CC)CCCNC(=O)c1cnc(SC)nc1-c1ccccc1	none (no result: a7 integrin act, D3 antag)
CCCCOc1ccc(-c2n[nH]c(=S)n2Cc2ccccc2)cc1	none
CCC(=NNS(=O)(=O)c1ccc(C)cc1)c1ccccc1	none
COc1ccc(N2CCN(CCNC(=O)Nc3cccc(C)c3C)CC2)cc1	none
Cc1ccc(C)c(Cn2c3ccccc3c3cnn(CC(=O)NCC(C)c4ccccc4)c(=O)c32)c1 (centres undefined)	none (no result: a7 integrin act, D3 antag)
Cc1[nH]c(=O)cc2ccccc12	D3 antag inconclusive
COc1ccc(CC(=O)N2CCN=C2SCc2ccc([N+](=O)[O-])cc2)cc1	none
Cc1c(Cl)cccc1N(CC(=O)NC1CCCCC1)S(C)(=O)=O	none
CCC(c1nnnn1C1CCCC1)N1CCN(Cc2ccccc2)CC1 (centres undefined)	D3 antag -65.2
COc1ccccc1CNC(=O)c1cnccn1	none
CC(=O)c1c(C)[nH]c(C(=O)NCCN2CCC(C)CC2)c1C	D3 antag -51
Cc1ccc(C(=O)Oc2ccc(Cl)c3cccnc23)cc1[N+](=O)[O-]	D3 antag -126
COc1ccccc1C(=O)COC(=O)/C=C/c1ccccc1	none
Cc1cc(=O)oc2cc(OCC(=O)NC(Cc3c[nH]c4ccc(O)cc34)C(=O)O)c(Cl)cc12 (centres undefined)	D3 ag 31
COc1ccc(S(=O)(=O)N2CCCC2CNC(=O)C(=O)NC2CCCC2)cc1 (centres undefined)	none
CCOc1cccc(NC(=O)C2CC(=O)N(C)C2)c1 (centres undefined)	D3 antag -77
CCOc1ccc2oc(=O)cc(CN3CCN(Cc4ccccc4)CC3)c2c1	none
CCOC(=O)N1CCc2c(sc3c2C(=O)NC(c2ccc(N(C)C)cc2)N3)C1 (centres undefined)	none (no result: a7 integrin act, D3 antag)
COc1ccc(C2=C(C#N)C(=O)OC2)cc1	D3 antag -55.9
